Test results taken from PubChem BioAssay (Tox21).
Records with an inconclusive call do not appear. Activity calls are given as the source filed them. Unless noted, calls come from the whole dose curve; as a rule, active = well fitted curve in the direction sought with a large enough effect in the repeat runs; inconclusive = weak or mixed curves; inactive = no such curve, though single readings can be large; an effect the other way counts as inactive or inconclusive.

Columns and labels:
[1] = qHTS assay for small molecules that induce genotoxicity in human embryonic kidney cells expressing luciferase-tagged ATAD5 (AID 651632); note: nearly all actives have a fitted effect of over 15% in size
In short: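 Concentration-response screen for ATAD5 upregulation in HEK293T luciferase reporter cells; 16 hr treatment at 37C, then luminescence after 30 min with Amplite at room temperature.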

[2] = qHTS assay for small molecule agonists of the p53 signaling pathway - cell viability (AID 651633; calls by dose curve;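 note: p53RE-bla HCT reporter cells with a stable beta-lactamase p53 reporter; series mostly up to about 83 µM; nearly all actives have a fitted effect of over 30% in size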)
In short: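 p53RE-bla cells were treated with compound for 16 hours at 37 C. Cytotoxicity was then measured as CellTiter-Glo luminescence after 30 min at room temperature.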

[3] = qHTS assay for small molecule disruptors of the mitochondrial membrane potential - cell viability (AID 720634; calls by dose curve;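 note: human HepG2 liver cancer cells; series mostly up to about 83 µM; nearly all actives have a fitted effect of over 20% in size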)
In short: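 In this qHTS format, HepG2 cells plated overnight were pinned with compound, incubated 1 hr, and assayed for ATP luminescence with CellTiter-Glo after m-MPI dye addition.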

[4] = qHTS assay to test for compound auto fluorescence at 590 nm (red) in HepG2 cells (AID 720674)
In short: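 Seeding: 2,000 HepG2 cells/well, MEM/10% FBS, overnight 37 C. Dosing: compound vs DMSO. Incubation: 1 hr, 37 C, 5% CO2. Read: fluorescence 540 ex/590 em, Rose Bengal sodium as red reference.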

[5] = qHTS assay to test for compound auto fluorescence at 535 nm (green) in HepG2 cells (AID 720675)
[6] = qHTS assay to test for compound auto fluorescence at 460 nm (blue) in HEK293 cells (AID 720678)
In short: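 Auto fluorescence in the blue band was quantified as triamterene equivalency. HEK293 cells were seeded at 2,000/well, dosed after a 4-5 hr attachment, and kept overnight at 37C before the 405/460 nm reading.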

[7] = qHTS assay to test for compound auto fluorescence at 590 nm (red) in HEK293 cells (AID 720679)
In short: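 Autofluorescence equivalency to Rose Bengal sodium, 540/590nm, in HEK293 cells exposed overnight to 23 nL compound per well.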

[8] = qHTS assay to test for compound auto fluorescence at 535 nm (green) in HEK293 cells (AID 720680)
[9] = qHTS assay to test for compound auto fluorescence at 460 nm (blue) in HEK293 cell free culture (AID 720681)
In short: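 Compounds were added to cell-free DMEM with 10% FBS and fluorescence read directly. The blue channel used 405 nm excitation and 460 nm emission, with triamterene as the reference fluorophore.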

[10] = qHTS assay to test for compound auto fluorescence at 535 nm (green) in HEK293 cell free culture (AID 720682)
In short: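 Measurement is a direct plate read of green fluorescence (485 nm in, 535 nm out) after compound addition to serum-supplemented DMEM lacking cells, with fluorescein used to express intensities.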

[11] = qHTS assay to test for compound auto fluorescence at 590 nm (red) in HEK293 cell free culture (AID 720683)
In short: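 Cell-free wells of DMEM with 10% FBS received compound, and intrinsic fluorescence was read at excitation/emission 540/590 nm. Values expressed as equivalence to Rose Bengal sodium.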

[12] = qHTS assay to test for compound auto fluorescence at 590 nm (red) in HepG2 cell free culture (AID 720684)
In short: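 Rose Bengal sodium served as the reference for red signal. Test compounds were dispensed into serum-containing MEM (10% FBS) without cells, and plates were read at 540/590 nm.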

[13] = qHTS assay to test for compound auto fluorescence at 460 nm (blue) in HepG2 cell free culture (AID 720685)
In short: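 Cell-free plates of MEM plus 10% FBS received 23 nL compound or DMSO vehicle; blue-channel (405/460 nm) intensity scored against triamterene as reference fluorophore.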

[14] = qHTS assay to test for compound auto fluorescence at 535 nm (green) in HepG2 cell free culture (AID 720686)
[15] = qHTS assay to test for compound auto fluorescence at 460 nm (blue) in HepG2 cells (AID 720687)
In short: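 HepG2 cells in MEM with 10% FBS, attached overnight at 37 C, were exposed to compound or DMSO for 1 hr at 37 C, 5% CO2. Blue fluorescence was read at 405/460 nm, with triamterene as reference fluorophore.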

[16] = target: Glucocorticoid receptor (Homo sapiens) (UniProt P04150); experiment: qHTS assay to identify small molecule agonists of the glucocorticoid receptor (GR) signaling pathway (AID 720691; active = well fitted activation curve with a large enough effect in the signal ratio in the repeat runs, not every such curve was filed as active; the % refers to the signal ratio)
Chain of Glucocorticoid receptor (Homo sapiens) (P04150 whole entry, looked up): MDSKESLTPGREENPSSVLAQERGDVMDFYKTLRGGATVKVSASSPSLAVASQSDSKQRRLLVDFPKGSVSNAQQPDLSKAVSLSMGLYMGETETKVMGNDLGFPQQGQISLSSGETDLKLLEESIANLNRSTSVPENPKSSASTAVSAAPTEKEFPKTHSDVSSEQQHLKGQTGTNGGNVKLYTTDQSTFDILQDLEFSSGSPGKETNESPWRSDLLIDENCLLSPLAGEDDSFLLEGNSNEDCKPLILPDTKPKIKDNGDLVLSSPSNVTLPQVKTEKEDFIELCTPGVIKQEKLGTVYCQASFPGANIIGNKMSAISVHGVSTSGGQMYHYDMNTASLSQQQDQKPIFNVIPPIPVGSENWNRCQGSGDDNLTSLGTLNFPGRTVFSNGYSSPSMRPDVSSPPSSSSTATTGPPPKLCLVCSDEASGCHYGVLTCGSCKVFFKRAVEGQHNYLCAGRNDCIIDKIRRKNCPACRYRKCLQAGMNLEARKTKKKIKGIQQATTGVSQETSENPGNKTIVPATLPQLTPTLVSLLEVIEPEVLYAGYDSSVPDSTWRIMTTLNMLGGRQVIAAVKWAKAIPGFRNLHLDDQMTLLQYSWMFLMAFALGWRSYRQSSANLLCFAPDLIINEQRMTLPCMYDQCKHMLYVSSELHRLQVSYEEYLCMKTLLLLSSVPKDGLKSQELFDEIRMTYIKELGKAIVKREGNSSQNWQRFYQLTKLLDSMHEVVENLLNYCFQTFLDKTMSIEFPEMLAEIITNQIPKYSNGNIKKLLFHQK
In short: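 Measures GR pathway activation through a GRE-beta-lactamase reporter stably integrated in HeLa cells, with 18 h compound treatment at 37 C and fluorescence detection using a FRET substrate.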

[17] = target: Glucocorticoid receptor (Homo sapiens) (UniProt P04150); experiment: qHTS assay to identify small molecule antagonists of the glucocorticoid receptor (GR) signaling pathway (AID 720692; active = well fitted inhibition curve with a large enough effect in the signal ratio in the repeat runs, not every such curve was filed as active; the % refers to the signal ratio)
In short: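 Tox21 10K library screened in concentration-response for blockade of dexamethasone (5 nM final)-induced GRE-bla reporter activity in HeLa cells; 18 h treatment, fluorescence read.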

[18] = qHTS assay for small molecule disruptors of the mitochondrial membrane potential (AID 720635)
In short: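 HepG2 cells exposed to compound 1 hr at 37C, then Mito-MPS dye 30 min. Ratio read of aggregate (540/590 nm) versus monomer (490/535 nm) fluorescence.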

[19] = qHTS assay for small molecules that induce genotoxicity in human embryonic kidney cells expressing luciferase-tagged ATAD5 - cell viability (AID 651634; calls by dose curve; note: nearly all actives have a fitted effect of over 25% in size)
In short: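 15.5 hr compound or vehicle exposure of HEK293T cells expressing luciferase-tagged ATAD5 at 37C; live-cell protease activity is read by fluorescence after 30 min of CellTiter-Fluor.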
% is set by controls: 0 for no effect and ±100 for the full control effect.

C=C(C)[C@H]1CN[C@H](C(=O)O)[C@H]1CC(=O)O
inactive: outcome [1] | Potency [2] | Potency [3] | outcome [4] | outcome [5] | outcome [6] | outcome [7] | outcome [8] | outcome [9] | outcome [10] | outcome [11] | outcome [12] | outcome [13] | outcome [14] | outcome [15] | Potency [16] | Potency [17]

C[C@@H](N)[C@@H](O)c1ccccc1
inactive: Potency [3] | Potency [18] | fluorescence, relative to Rose Bengal [4] -0.248% [at 18.6 µM] | fluorescence, % of fluorescein control [5] -0.0859% [at 18.6 µM] | fluorescence, % of triamterene [6] 0.0027% [at 18.6 µM] | fluorescence, % of fluorescent control [7] -0.083% [at 18.6 µM] | fluorescence, % of fluorescein [8] 0.072% [at 18.6 µM] | fluorescence, % of fluorescent control [9] -0.0641% [at 18.6 µM] | fluorescence, % of Rose Bengal [12] 0.843% [at 18.6 µM] | fluorescence, % of fluorescein control [14] 0.0244% [at 18.6 µM] | fluorescence, % of fluorescent control [15] -0.0421% [at 18.6 µM] | Potency [16] | Potency [17]

CN(C)CCN(C)C
inactive: outcome [1] | Potency [19] | Potency [3] | outcome [4] | outcome [5] | outcome [6] | outcome [7] | outcome [8] | outcome [9] | outcome [11] | outcome [13] | outcome [14] | outcome [15] | Potency [16]

CCNc1nc(Cl)nc(NC(C)(C)C)n1
inactive: Potency [2] | Potency [19] | Potency [3] | outcome [4] | outcome [5] | outcome [6] | outcome [7] | outcome [8] | outcome [9] | outcome [10] | outcome [11] | outcome [13] | outcome [14] | outcome [15] | Potency [16]

CC(O)CCl (stereo not drawn)
inactive: Potency [2] | Potency [3] | outcome [4] | outcome [5] | outcome [6] | outcome [7] | outcome [8] | outcome [9] | outcome [10] | outcome [11] | outcome [12] | outcome [13] | outcome [14] | outcome [15] | Potency [16] | Potency [17]

Cc1ccc(S(=O)(=O)N[C@@H](CCCCN)C(=O)CCl)cc1
inactive: Potency [3] | outcome [4] | outcome [5] | outcome [6] | outcome [7] | outcome [8] | outcome [9] | outcome [10] | outcome [11] | outcome [12] | outcome [13] | outcome [14] | outcome [15] | Potency [16]

N#CN
inactive: Potency [2] | Potency [19] | Potency [3] | Potency [18] | outcome [4] | outcome [5] | outcome [6] | outcome [7] | outcome [8] | outcome [9] | outcome [10] | outcome [12] | outcome [13] | outcome [14] | outcome [15] | Potency [16] | Potency [17]

Nc1c(Cl)c(F)nc(OCC(=O)O)c1Cl
inactive: Potency [2] | Potency [19] | Potency [3] | Potency [18] | outcome [5] | outcome [6] | outcome [7] | outcome [8] | outcome [9] | outcome [11] | outcome [12] | outcome [13] | outcome [14] | outcome [15] | Potency [16] | Potency [17]

O=C(Cl)CCl
inactive: Potency [2] | Potency [19] | Potency [3] | Potency [18] | outcome [4] | outcome [5] | outcome [6] | outcome [7] | outcome [8] | outcome [9] | outcome [13] | outcome [14] | outcome [15]

CC(C)[C@]12CC(=O)[C@H](C)[C@H]1C2
inactive: Potency [2] | Potency [19] | Potency [3] | Potency [18] | outcome [4] | outcome [5] | outcome [6] | outcome [7] | outcome [8] | outcome [9] | outcome [10] | outcome [11] | outcome [12] | outcome [13] | outcome [14] | outcome [15]

NC(=O)CS(=O)C(c1ccccc1)c1ccccc1 (stereo not drawn)
inactive: outcome [1] | Potency [2] | Potency [3] | outcome [4] | outcome [5] | outcome [6] | outcome [7] | outcome [8] | outcome [9] | outcome [10] | outcome [11] | outcome [12] | outcome [13] | outcome [14] | outcome [15] | Potency [16] | Potency [17]

CCCC[N+](=O)[O-]
inactive: outcome [1] | Potency [2] | Potency [3] | outcome [4] | outcome [5] | outcome [6] | outcome [7] | outcome [8] | outcome [10] | outcome [12] | outcome [13] | outcome [14] | outcome [15] | Potency [16]

CCN(CC)CCOC(=O)C(O)(c1ccccc1)c1ccccc1
inactive: outcome [1] | Potency [2] | Potency [3] | Potency [18] | outcome [5] | outcome [6] | outcome [7] | outcome [10] | outcome [11] | outcome [12] | outcome [14] | outcome [15] | Potency [16]

CCOC(=O)COc1ccc(Cl)cc1Cl
inactive: Potency [2] | Potency [19] | Potency [3] | outcome [4] | outcome [5] | outcome [7] | outcome [8] | outcome [9] | outcome [10] | outcome [11] | outcome [12] | outcome [14] | outcome [15] | Potency [16]

c1ccc2c(c1)CCNC2
inactive: Potency [2] | Potency [3] | outcome [4] | outcome [5] | outcome [6] | outcome [7] | outcome [8] | outcome [9] | outcome [10] | outcome [11] | outcome [12] | outcome [14] | outcome [15]

O=C(O)c1c(Cl)ccc2cc(Cl)cnc12
inactive: outcome [1] | Potency [19] | Potency [3] | outcome [4] | outcome [5] | outcome [6] | outcome [7] | outcome [8] | outcome [9] | outcome [10] | outcome [11] | outcome [12] | outcome [13] | outcome [14] | outcome [15] | Potency [16]
